The nature of experiment [1]: liver-stage malaria parasite load reduction – cell-based, known kinase inhibitor set, luminescence, hepatoma host viability (AID 624392).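 Note: infected cells incubated roughly two days before readout.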 The conditions noted are these: Plasmodium liver stage in hepatoma cells, luciferase luminescence, concentration not given here; liver cell % of control: measured here: host liver cell viability; parasite % of control: stronger effect = lower value.

Experiment [2] is described as follows: altered dexamethasone sensitivity, NF-kB reporter, cell-based, luciferase, IL-1B stimulus (AID 624486).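 For percent of negative control (+Dex): 100% = mean signal of vehicle control wells on the plate.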 The following applies: IL-1B + dexamethasone, luminescence; percent of negative control (+Dex): actives lie on both sides, concentration not given here; z-score: measured here: IL-1B alone, no Dex.
Experiment [3] can be described thus: C. elegans survival during P. aeruginosa infection – whole organism (AID 651566).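 Note: tested at 14 µM; sign flipped so higher z means a lower ratio.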 The conditions noted are these: C. elegans killed by P. aeruginosa, survival ratio.
The nature of experiment [4]: pro-inflammatory signaling induction in mouse macrophages – cell-based, murine, luminescence (AID 652131). The following applies: murine macrophage pro-inflammatory reporter, stronger effect = higher value.
Experiment [5] concerns the target Cellular tumor antigen p53 (Homo sapiens) (UniProt P04637). Briefly: GFP-p53 level modulators in HPV16+ cells – imaging, known kinase inhibitor set, EGFP/DsRed ratio (AID 1053116).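 Note: cells exposed to compounds for 24 h at 37 °C before reading.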 The conditions noted are these: GFP-p53 stability, stronger effect = higher value; EGFP object count: measured here: GFP-p53 positive objects count.
Experiment [6] in a line: inducers of IRF3 signaling, differentiated THP-1 – cell-based, PMA-stimulated THP-1, luminescence (AID 1053176). The conditions noted are these: PMA-differentiated THP-1, IRF3 reporter luminescence; stronger effect = higher value.
Experiment [7] can be described thus: MELAS cybrid and Rieske KO viability enhancers – cell-based, MELAS cybrids, Rieske KO mouse fibroblasts, CellTiter-Glo, primary screen (AID 1508586;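 active = mean z-score across replicates of 1.96 or higher in either the MELAS or the Rieske mutant cell line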;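 note: z relative to plate mean and SD of compound and empty wells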). The following applies: low glucose. (In ATP-based viability assays light output follows the ATP content of the culture.)
The mark [8] stands for this setting: MELAS cybrid survival, CellTiter-Glo 48 h, stronger effect = higher value.
[9] abbreviates: Rieske KO mouse fibroblast survival, CellTiter-Glo 72 h.

Structures are written as SMILES. Active and inactive are the calls of the source. Unless noted, the rule behind the calls is not given here.

Sequence of Cellular tumor antigen p53 (Homo sapiens) (P04637 whole entry, looked up): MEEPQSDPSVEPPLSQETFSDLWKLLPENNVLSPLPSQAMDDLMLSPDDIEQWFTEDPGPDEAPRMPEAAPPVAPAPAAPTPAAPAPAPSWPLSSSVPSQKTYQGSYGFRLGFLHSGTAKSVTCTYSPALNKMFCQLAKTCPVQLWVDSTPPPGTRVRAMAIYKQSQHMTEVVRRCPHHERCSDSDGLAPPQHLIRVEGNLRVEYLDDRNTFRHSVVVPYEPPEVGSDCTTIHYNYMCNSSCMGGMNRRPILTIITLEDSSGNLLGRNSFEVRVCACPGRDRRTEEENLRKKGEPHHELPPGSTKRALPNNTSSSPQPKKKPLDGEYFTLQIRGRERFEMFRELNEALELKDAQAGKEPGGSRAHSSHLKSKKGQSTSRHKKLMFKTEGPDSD

As to `COc1ccc(CNC(=O)c2ccc(-c3cc(-c4nnc(C)o4)ccc3C)cc2)cc1`, the liver cell % of control in experiment [1] stood at 172%. Further, in experiment [1], the parasite % of control is 67.1% (inactive). The percent of negative control (+Dex) in experiment [2] was 102% (inactive). The z-score was 0.42 in experiment [2]; 1.23 (inactive) in experiment [3]; -0.363 (inactive) in experiment [4]; -0.23 (inactive) in experiment [7] (setting [8]); -0.248 in experiment [7] (setting [9]). Also, in experiment [5], the EGFP object count came out at 3. Besides, the EGFP/DsRed ratio in experiment [5] was 0.129 (inactive). Also, the fraction signal in experiment [6] was -0.008 (inactive).

In experiment [1], `CCCN1CCC=C(c2ccc(Nc3nc(Nc4ccccc4C(N)=O)c4cc[nH]c4n3)c(C)c2)C1` gave a liver cell % of control of 86.8%. Moreover, in experiment [1], the parasite % of control was 580% (inactive). In addition, the percent of negative control (+Dex) in experiment [2] is 88% (inactive). The z-score in experiment [2] was -0.67; in experiment [3], 0.47 (inactive); in experiment [4], -1.61 (inactive); in experiment [7] (setting [8]), -0.329 (inactive); in experiment [7] (setting [9]), 0.0526. In addition, in experiment [5], the EGFP object count was found to be 4. Further, the EGFP/DsRed ratio in experiment [5] is 0.193 (inactive). Also, the fraction signal in experiment [6] was 0 (inactive).

In experiment [1], `CC(=Nc1ccc(S(N)(=O)=O)cc1)c1c(O)[nH]c2ccccc12` displayed a liver cell % of control of 121%. Besides, in experiment [1], the parasite % of control is 234% (inactive). The percent of negative control (+Dex) in experiment [2] is 176% (active). Further, the z-score in experiment [2] was 5.95; in experiment [3], -0.905 (inactive); in experiment [4], 6.44 (active); in experiment [7] (setting [8]), -0.469 (inactive); in experiment [7] (setting [9]) it was -0.351. In experiment [5], the EGFP object count amounted to 0.5. Besides, in experiment [5], the EGFP/DsRed ratio is 0.00933 (inactive). Besides, the fraction signal in experiment [6] was 0.0025 (inactive).

With `CCCN1CCC(Oc2cc(Nc3nc(Nc4cccc(F)c4C(N)=O)c4cc[nH]c4n3)c(OC)cc2Cl)CC1`, the liver cell % of control in experiment [1] stood at 60.5%. Also, the parasite % of control in experiment [1] is 168% (inactive). Also, the percent of negative control (+Dex) in experiment [2] is 77.5% (inactive). In addition, the z-score in experiment [2] was -0.445; in experiment [3], 0.48 (inactive); in experiment [4] it was -0.663 (inactive); in experiment [7] (setting [8]) it was 0.312 (inactive); in experiment [7] (setting [9]) it was 0.375. The EGFP object count in experiment [5] is 67.5. In addition, the EGFP/DsRed ratio in experiment [5] was 0.575 (active). For the same compound, the fraction signal in experiment [6] is 0.0095 (inactive).

For `Nc1ncc(-c2cccc(S(N)(=O)=O)c2)c2scc(-c3ccc(F)c(Cl)c3)c12`, the liver cell % of control in experiment [1] was 86.2%. Moreover, the parasite % of control in experiment [1] is 63% (inactive). For the same compound, in experiment [2], the percent of negative control (+Dex) was 101% (inactive). Moreover, the z-score in experiment [2] is -0.045; in experiment [3], 0.425 (inactive); in experiment [4], 0.178 (inactive); in experiment [7] (setting [8]), -0.767 (inactive); in experiment [7] (setting [9]) it was -0.224. In addition, the EGFP object count in experiment [5] is 7. For the same compound, in experiment [5], the EGFP/DsRed ratio was 0.225 (inactive). Moreover, the fraction signal in experiment [6] was -0.008 (inactive).

Consider `CC1=C(C(=O)Nc2ccc3[nH]ncc3c2)C(c2ccc3ccccc3c2)CC(=O)N1` (centres undefined), for which the liver cell % of control in experiment [1] was determined as 109%. The parasite % of control in experiment [1] was 30% (inactive). For the same compound, in experiment [2], the percent of negative control (+Dex) is 79% (inactive). Further, the z-score was -1.06 in experiment [2]; -0.24 (inactive) in experiment [3]; 0.091 (inactive) in experiment [4]; 0.693 (inactive) in experiment [7] (setting [8]); -0.221 in experiment [7] (setting [9]). For the same compound, the EGFP object count in experiment [5] came out at 3. Besides, the EGFP/DsRed ratio in experiment [5] was 0.432 (inactive). For the same compound, in experiment [6], the fraction signal is -0.014 (inactive).

As to `O=C(O[C@H]1CN[C@H](C#Cc2cc3ncnc(Nc4ccc(OCc5cccc(F)c5)c(Cl)c4)c3s2)C1)N1CCOCC1`, the liver cell % of control in experiment [1] was determined as 89.4%. In addition, the parasite % of control in experiment [1] is 117% (inactive). In addition, the percent of negative control (+Dex) in experiment [2] was 74.5% (inactive). The z-score is -1.65 in experiment [2]; 0.44 (inactive) in experiment [3]; -0.505 (inactive) in experiment [4]; -0.421 (inactive) in experiment [7] (setting [8]); -0.498 in experiment [7] (setting [9]). Also, the EGFP object count in experiment [5] came out at 4.5. Besides, the EGFP/DsRed ratio in experiment [5] is 0.0369 (inactive). Further, the fraction signal in experiment [6] was -0.0095 (inactive).

On to `Nc1ccc(C#Cc2cncnc2Nc2ccc(OCc3cccc(F)c3)c(Cl)c2)cc1`, for which the liver cell % of control in experiment [1] amounted to 98%. Moreover, the parasite % of control in experiment [1] was 136% (inactive). Moreover, the percent of negative control (+Dex) in experiment [2] was 106% (inactive). Also, the z-score in experiment [2] was 0.915; in experiment [3], -0.52 (inactive); in experiment [4] it was -0.735 (inactive); in experiment [7] (setting [8]) it was -0.813 (inactive); in experiment [7] (setting [9]), -0.0706. The EGFP object count in experiment [5] was 4. The EGFP/DsRed ratio in experiment [5] is 0.276 (inactive). Besides, the fraction signal in experiment [6] is 0.001 (inactive).

`O=C(Nc1n[nH]c2cc(-c3cc(F)ccc3F)ccc12)C1CC1` had a liver cell % of control in experiment [1] of 90.7%. Besides, the parasite % of control in experiment [1] is 72.2% (inactive). Besides, in experiment [2], the percent of negative control (+Dex) was 81% (inactive). For the same compound, the z-score in experiment [2] is -0.38; in experiment [3] it was -0.655 (inactive); in experiment [4] it was 0.317 (inactive); in experiment [7] (setting [8]) it was -0.186 (inactive); in experiment [7] (setting [9]), -0.425. For the same compound, the EGFP object count in experiment [5] turned out to be 4. Moreover, the EGFP/DsRed ratio in experiment [5] is 0.173 (inactive). For the same compound, in experiment [6], the fraction signal is -0.0055 (inactive).

Take `Nc1nccc(-c2c(-c3ccc(F)cc3)nn3cc(C(F)(F)F)ccc23)n1`: the liver cell % of control in experiment [1] was determined as 111%. For the same compound, in experiment [1], the parasite % of control was 130% (inactive). The percent of negative control (+Dex) in experiment [2] is 107% (inactive). Also, the z-score was 1.32 in experiment [2]; -0.745 (inactive) in experiment [3]; -0.016 (inactive) in experiment [4]; -0.218 (inactive) in experiment [7] (setting [8]); -0.148 in experiment [7] (setting [9]). In experiment [5], the EGFP object count is 5.5. In experiment [5], the EGFP/DsRed ratio was 0.148 (inactive). For the same compound, the fraction signal in experiment [6] is -0.0075 (inactive).

For the compound `COc1ccc(-c2cc(C3CNNC3c3ccccn3)ccn2)cc1` (centres undefined), in experiment [1], the liver cell % of control worked out at 171%. The parasite % of control in experiment [1] was 92.3% (inactive). Further, the percent of negative control (+Dex) in experiment [2] is 104% (inactive). Moreover, the z-score in experiment [2] was 1.42; in experiment [3], -0.77 (inactive); in experiment [4] it was 2.73 (inactive); in experiment [7] (setting [8]) it was -0.36 (inactive); in experiment [7] (setting [9]), -0.107. The EGFP object count in experiment [5] is 3.5. Further, the EGFP/DsRed ratio in experiment [5] was 0.0398 (inactive). Besides, in experiment [6], the fraction signal was -0.0055 (inactive).

`CN(C)CCOc1ccc(-c2cc(-c3ccc4c(c3)CC/C4=N/O)c(-c3ccncc3)o2)cc1`: the liver cell % of control in experiment [1] came out at 77.4%. Also, in experiment [1], the parasite % of control is 441% (inactive). The percent of negative control (+Dex) in experiment [2] was 130% (inactive). Besides, the z-score in experiment [2] was 0.59; in experiment [3], 0.205 (inactive); in experiment [4], -0.386 (inactive); in experiment [7] (setting [8]), 0.463 (inactive); in experiment [7] (setting [9]) it was -0.429. For the same compound, the EGFP object count in experiment [5] stood at 48. In addition, in experiment [5], the EGFP/DsRed ratio was 1.74 (active). Besides, in experiment [6], the fraction signal is 0.045 (inactive).

With `O=C(O[C@H]1CN[C@H](C#Cc2cc3ncnc(Nc4ccc(Cc5ccccc5)cc4)c3s2)C1)N1CCOCC1`, the liver cell % of control in experiment [1] amounted to 106%. Moreover, the parasite % of control in experiment [1] was 85.4% (inactive). Besides, the percent of negative control (+Dex) in experiment [2] is 88% (inactive). The z-score in experiment [2] is -1.34; in experiment [3], -0.335 (inactive); in experiment [4] it was 0.302 (inactive); in experiment [7] (setting [8]) it was -0.24 (inactive); in experiment [7] (setting [9]) it was -0.218. In experiment [5], the EGFP object count was determined as 5.5. Moreover, in experiment [5], the EGFP/DsRed ratio was 0.104 (inactive). Also, in experiment [6], the fraction signal was -0.006 (inactive).

`COc1cc2ncnc(Nc3ccc(C)c(O)c3)c2cc1OC` had a liver cell % of control in experiment [1] of 56.5%. Also, the parasite % of control in experiment [1] is 110% (inactive). In experiment [2], the percent of negative control (+Dex) is 65.5% (inactive). Moreover, the z-score in experiment [2] was -2.25; in experiment [3] it was 0.58 (inactive); in experiment [4], 2.59 (inactive); in experiment [7] (setting [8]), 1.32 (inactive); in experiment [7] (setting [9]), -0.31. In experiment [5], the EGFP object count was 6. In experiment [5], the EGFP/DsRed ratio was 0.129 (inactive). For the same compound, in experiment [6], the fraction signal was 0.0075 (inactive).

The values above are taken from PubChem BioAssay.
